{
  "source": "PubChem BioAssay AID2501",
  "about": "(Southern Research Specialized Biocontainment Screening …, 2010)",
  "note": "In all, about 2,200 compounds went through this assay and about 1,200 (55%) were called active. The set was probably picked from earlier hits. The list shows a part of the results. Values without a mark were called inactive. No cut-off is given here; in the data, nearly all actives have IC50 up to about 92 µM.",
  "data": [
    {"assay": "counter assay for TAg ATPase ADP read-out – biochemical, ADP-Hunter, fluorescence, counter-screen (AID 2501);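 note: purified T antigen ATPase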;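 for inhibition: 0% = enzyme with vehicle and 100% = reference inhibitor wells; higher means more inhibition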", "details": "series mostly up to 100 µM; inhibition: at the top concentration", "values": [
      {"smiles": "C[CH2][Hg][S]c1ccccc1C(=O)O", "inhibition": "16.9% [at 50 µM]"},
      {"smiles": "O=C1NC(=O)N(c2cccc(Cl)c2)C(=O)/C1=C\\c1ccc(Sc2nc3ccccc3[nH]2)o1", "inhibition": "19.3% [at 50 µM]"},
      {"smiles": "CN1C(=O)/C(=C/c2cccn2-c2ccc3ccccc3c2)C(=O)NC1=S", "inhibition": "-18.3%"},
      {"smiles": "Cc1ccc2c(c1)=NC(=O)/C(=C/c1c(O)[nH]c(=O)[nH]c1=O)C=2", "inhibition": "0.6%"},
      {"smiles": "COc1cc2c(cc1O)CC[n+]1cc3c(OC)c(OC)ccc3cc1-2", "IC50": "4.22 µM (active)"},
      {"smiles": "CN(C)[C@@H]1C(=O)C(C(N)=O)=C(O)[C@@]2(O)C(=O)C3=C(O)c4c(O)cccc4[C@@](C)(O)[C@H]3C[C@@H]12", "inhibition": "6.46%"},
      {"smiles": "CCOc1cc(-c2ccc(N)c(OCC)c2)ccc1N", "IC50": "1.03 µM (active)"},
      {"smiles": "O=C1NC(=O)C(=Cc2ccccc2OCCOc2ccc([N+](=O)[O-])cc2)C(=O)N1", "inhibition": "21.8%"},
      {"smiles": "Cc1ccc(N2C(=O)NC(=O)/C(=C\\C=C\\c3ccco3)C2=O)cc1C", "inhibition": "29.6%"},
      {"smiles": "Oc1cc2c(cc1O)[C@H]1c3ccccc3CN[C@@H]1CC2", "inhibition": "-74.2%"},
      {"smiles": "COc1ccc(/C=C2/C(=O)NC(=O)N(Cc3ccco3)C2=O)cc1", "inhibition": "9.99%"},
      {"smiles": "N/C(=N\\[N+](=O)[O-])N/N=C/c1ccc(O)cc1", "IC50": "2.93 µM (active)"},
      {"smiles": "Cc1ccc2c(c1)C1CN(C)CCC1N2C(=O)Nc1cccc(C(F)(F)F)c1", "note": "(stereo not given)", "inhibition": "17.6%"},
      {"smiles": "O=C1NC(=S)NC(=O)C1=Cc1ccc(Br)s1", "inhibition": "6.21%"},
      {"smiles": "C1=Cc2ccccc2Nc2ccccc21", "IC50": "4.79 µM (active)"},
      {"smiles": "CN1C2CCC1CC(=NO)C2", "inhibition": "23.1%"},
      {"smiles": "Cc1cccc(OCCn2cccc2/C=C2/C(=O)NC(=O)N(Cc3ccco3)C2=O)c1", "inhibition": "23.1%"},
      {"smiles": "COc1ccc(CN2C(=O)NC(=O)/C(=C/c3ccoc3)C2=O)cc1", "inhibition": "8.61%"},
      {"smiles": "O=c1[nH]c(=S)n(C2CC2)c(O)c1/C=N/Nc1ccccc1", "IC50": "3.94 µM (active)"},
      {"smiles": "O=C1NC(=O)N(CCc2ccc(F)cc2)C(=O)/C1=C/c1ccco1", "inhibition": "11.4%"},
      {"smiles": "COc1ccc(-n2c(/C=C/c3ccc(O)c(O)c3)nc3ccccc3c2=O)cc1", "IC50": "24.2 µM (active)"},
      {"smiles": "O=c1cc(-c2ccc(O)c(O)c2)oc2c(C3O[C@H](CO)[C@@H](O)[C@H](O)[C@H]3O)c(O)cc(O)c12", "note": "(stereo not given in full)", "IC50": "4.81 µM (active)"},
      {"smiles": "COc1ccc(CN2C(=O)NC(=O)/C(=C/c3ccc([N+](=O)[O-])o3)C2=O)cc1", "inhibition": "26.2%"},
      {"smiles": "COc1cc2c(ccc3cc(OC)c(OC)c(O)c32)cc1O", "IC50": "39.6 µM (active)"},
      {"smiles": "CN(C)c1ccc(C=C2C(=O)NC(=S)NC2=O)cc1[N+](=O)[O-]", "inhibition": "-11.9%"},
      {"smiles": "COc1ccc(/C=C2/C(=O)NC(=S)N(C3CC3)C2=O)cc1CN1C(=O)c2ccccc2C1=O", "inhibition": "2.18%"},
      {"smiles": "Cc1ccccc1-n1c(C)cc(/C=C2/C(=O)NC(=O)N(Cc3ccco3)C2=O)c1C", "inhibition": "12.9%"},
      {"smiles": "O=c1c(O)c(-c2ccc(O)c(O)c2)oc2cc(O)cc(O)c12", "IC50": "98.5 µM (active)"},
      {"smiles": "C=C1C(=O)O[C@H]2[C@H]1[C@H](OC(=O)CC(=O)O[C@@H]1C[C@@H](C)[C@@H]3C=CC(=O)[C@@]3(C)[C@H]3OC(=O)C(=C)[C@H]13)C[C@@H](C)[C@H]1C=CC(=O)[C@]12C", "inhibition": "-28.2%"},
      {"smiles": "CC(Cc1ccccc1Sc1ccc(O)cc1)N(C)C", "note": "(stereo not given)", "IC50": "1.99 µM (active)"},
      {"smiles": "O=C(O)c1cc[c]([Hg][Cl])cc1", "inhibition": "1.39%"},
      {"smiles": "O=C1NC(=O)N(c2ccc(Cl)cc2)C(=O)/C1=C\\c1ccc(Sc2nc3ccccc3[nH]2)o1", "inhibition": "21.8%"},
      {"smiles": "Cc1ccc(N2C(=O)NC(=O)/C(=C/c3ccc(-c4ccc(C(=O)O)c(Cl)c4)o3)C2=O)cc1", "inhibition": "3.2%"},
      {"smiles": "O=C1NC(=O)N(c2ccccc2)C(=O)/C1=C\\c1ccc2c3c(cccc13)CC2", "inhibition": "2.57%"},
      {"smiles": "O=C1NC(=O)C(=Cc2ccc(-c3ccc(F)cc3O)o2)C(=O)N1", "inhibition": "-9.03% [at 50 µM]"}
    ]}
  ]
}
